# Compound activity deposited in PubChem by National Center for Advancing Translational Sciences (NCATS).
# FH mod: Identification of activators of human fumarate hydratase by quantitative high-throughput screening; Fumarate hydratase, mitochondrial (Homo sapiens), P07954; FH coupled MDH/diaphorase resazurin fluorescence, 15 min; Potency, µM (doses to about 79.9 µM), without a hit: at the highest dose activity change, negative = inhibition, hits mostly inhibitors; 0.22% of 54,000 active; AID 1347055, 2019; also: potency is read from the fitted curve at half-maximal effect; % is scaled to controls: 0 for no effect and ±100 for the full control effect; the screen sought activators but most active calls are inhibition curves; nearly all actives have a fitted effect of over 45% in size
# p53null 39C kill: p53 null cell cytotoxicity, nonpermissive temperature | Potency, µM (highest dose often 46.1 µM), without a hit: top-dose activity, negative = cell killing, most hits filed as cytotoxic | 0.97% of 55,000 active | H1299 p53-null (neo) cells, 39C, ATPlite viability, 24 h;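 also: potency is read from the fitted curve at half-maximal effect; 0% = DMSO only and -100% = full killing by 100 µM tamoxifen; nearly all actives have a fitted effect of over 50% in size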
#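 Concentration-response (up to 46 uM) was run for 24 h at the nonpermissive 39C on H1299-p53A138V or H1299-neo cells. ATP content was measured with ATPlite luminescence. AC50 values were Hill-modeled after normalizing between DMSO and 100 uM tamoxifen killing.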
# NTMT1 inh: inhibitors of human N-terminal methyltransferase NTMT1. Q9BV86. NTMT1 MTase-Glo SAH luminescence, purified enzyme. Potency, µM (titrated, usually from 114 µM), for the others: top-dose activity change, negative = inhibition, usual class: inhibitors. 2.5% of 59,000 active. AID 1645870;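 also: potency is read from the fitted curve at half-maximal effect; plate controls were DMSO vehicle for no effect and no enzyme for full effect; nearly all actives have a fitted effect of over 65% in size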
# GALC G270D act: raises human GALC G270D mutant activity in cells; P54803; Potency, µM (titrated, usually from 57.5 µM), hits mostly activators; 145M-Twi-hGALC-G270D cells, HMU-beta-Gal fluorescence, 48 h; 0.1% of 45,000 active; AID 1159614; also: potency is read from the fitted curve at half-maximal effect; 0% is about no effect; nearly all actives have a fitted effect of over 65% in size
#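 qHTS, 1536-well; 145M-Twi-hGALC-G270D cells (WT line also made) in DMEM/F12 + 10% FBS; compound incubation on live cells; HMU-β-gal 0.1 mM final, pH 5.2, NaTC; carbonate stop; fluorescence increase = enhanced residual activity.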
# p53null 32C tox: kills p53 null cells at the permissive temperature; H1299-neo p53 null cells, ATP luminescence, 24 h, 32C; Potency, µM (titrated, usually from 46.1 µM), for the others: top-dose activity change, negative = cytotoxicity, actives largely listed as cytotoxic; 0.62% of 55,000 active; AID 903;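 also: potency is read from the fitted curve at half-maximal effect; 0% = DMSO only and -100% = full killing by 100 µM tamoxifen; nearly all actives have a fitted effect of over 55% in size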
#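 H1299-neo, 600 cells/well; overnight 37C; cpd up to 46 uM, 24 h at 32C; ATPlite luminescence after 20 min RT; normalized to DMSO (0%) and tamoxifen 100 uM (100% kill); Hill-fit AC50.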
# CLK4 inh: CLK4 kinase inhibition, SAR round 2 | shares compounds with NTMT1 inh | 90% of 90 active | Potency, µM (highest dose often 76.9 µM), for the others: top-dose activity, negative = inhibition, actives largely listed as inhibitors | recombinant Clk4, Kinase-Glo ATP luminescence, 4.5 h
# Target sequence (Q9HAZ1 whole entry, looked up): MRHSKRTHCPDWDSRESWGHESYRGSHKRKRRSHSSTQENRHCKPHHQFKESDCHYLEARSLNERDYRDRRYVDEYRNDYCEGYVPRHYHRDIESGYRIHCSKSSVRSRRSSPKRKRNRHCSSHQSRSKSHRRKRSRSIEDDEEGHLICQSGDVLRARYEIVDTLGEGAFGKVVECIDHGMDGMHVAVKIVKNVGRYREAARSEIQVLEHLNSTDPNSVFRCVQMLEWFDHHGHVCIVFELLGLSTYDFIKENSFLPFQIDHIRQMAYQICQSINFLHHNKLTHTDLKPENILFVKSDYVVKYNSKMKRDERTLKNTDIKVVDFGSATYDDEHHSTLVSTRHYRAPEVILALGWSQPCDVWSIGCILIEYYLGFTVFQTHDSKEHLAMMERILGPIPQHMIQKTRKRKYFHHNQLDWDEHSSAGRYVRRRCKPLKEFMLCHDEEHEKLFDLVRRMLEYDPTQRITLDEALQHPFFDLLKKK
# Sfp qHTS opt: Sfp PPTase inhibition, chemistry optimization | shares compounds with NTMT1 inh | purified Sfp PPTase enzyme activity, qHTS | Potency, µM (highest dose often 114 µM), for the others: top-dose activity change, negative = inhibition, usual class: inhibitors | 78% of 230 active
# Bsub HM489 growth: reduces growth of B. subtilis HM489 strain | shares compounds with NTMT1 inh | B. subtilis HM489 (acpS-) growth, BacTiter-Glo, 5 h | Potency, µM (highest dose often 114 µM), for inactives: at the highest dose activity change, negative = inhibition, usual class: inhibitors | 50% of 220 active
# Sfp PPTase gel: inhibitors of Bacillus subtilis Sfp PPTase, gel-based followup; shares compounds with NTMT1 inh; purified Sfp PPTase, gel-based product detection; Potency, µM (top dose mostly 250 µM), without a hit: at the top dose activity change, negative = inhibition, most hits filed as inhibitors; 54% of 220 active; AID 540355
# Sfp SAR2: inhibitors of Bacillus subtilis Sfp PPTase, SAR round 2. shares compounds with NTMT1 inh. purified Sfp enzyme, PPTase activity, qHTS. Potency, µM (titrated, usually from 57.1 µM), inactives show top-dose activity change, negative = inhibition, most hits filed as inhibitors. 87% of 230 active. AID 602370
# HSD17B4 inh: inhibits human HSD17B4, off-target for HPGD inhibitors. shares compounds with NTMT1 inh. purified HSD17B4, estradiol/NAD+, NADH fluorescence. Potency, µM (top dose mostly 57.1 µM), without a hit: top-dose activity change, negative = inhibition, usual class: inhibitors. 10% of 230 active. AID 743187
# ALDH1A1 counter: ALDH1A1 (human) inhibition, HPGD counter-screen; shares compounds with NTMT1 inh; recombinant ALDH1A1, NADH fluorescence, propionaldehyde/NAD+; Potency, µM (titrated, usually from 57.1 µM), for inactives: at the highest dose activity change, negative = inhibition, hits mostly inhibitors; 93% of 230 active; AID 743195
# NNMT counter: blocks human NNMT methyltransferase | shares compounds with NTMT1 inh | NNMT MTase-Glo luminescence, SAH detection | Potency, µM (series often up to 57.1 µM), without a hit: top-dose activity, negative = inhibition, usual class: inhibitors | 10% of 120 active | AID 1645878
# Active calls of the source: *; i = inactive; ? = inconclusive; / = not tested or not shown; ! = not confirmed by another sample; [ ] = dose if it differs, or a comment. Shown is part of a subset that was picked to be rich in hits. Calls follow the shape of the dose curve; as a rule, active = well fitted curve in the direction sought with a large enough effect; inconclusive = small, poorly fitted or top-dose-only effect, or another doubt; inactive = no such curve, though single readings can be large; an effect the other way counts as inactive or inconclusive.
SMILES,FH mod,p53null 39C kill,NTMT1 inh,GALC G270D act,p53null 32C tox,others
O=C(O)c1cc(O)c(O)c(O)c1,-13.7%[53.3 µM],/,?,i,/,
COC(=O)c1ccccc1NC(=O)Nc1cccc(OCc2cc(=O)n3cccc(C)c3n2)c1,0.4%,2.0%,3.4%,i,-2.1%,
OCc1ccnc(NC(=S)N2CCN(c3cccc(C(F)(F)F)c3)CC2)c1,/,/,-1.4%,/,/,Sfp qHTS opt=59.1µM*;Bsub HM489 growth=52.7µM*;Sfp PPTase gel=37.0%;Sfp SAR2=32.4µM*;HSD17B4 inh=-20.6%;ALDH1A1 counter=24.1µM*
CC(C)c1cc2c(c(O)c1O)[C@@]13CCCC(C)(C)C1[C@@H](O)[C@@H]2OC3=O (some centres not stated),-8.8%[53.3 µM],/,?,/,/,NNMT counter=-10.4%[38.3 µM]
C=CC(=O)N1CCC(CNc2ncnc(N)c2-c2ccc(Oc3ccccc3)cc2)CC1,/,/,2.6%,/,/,
Cc1cc(C)nc(NC(=S)N2CCN(c3ccc4cn(C)nc4c3)CC2)c1,/,/,?,/,/,Sfp qHTS opt=13.2µM*;Bsub HM489 growth=12.3%;Sfp PPTase gel=-68.5%;Sfp SAR2=11.5µM*;HSD17B4 inh=?;ALDH1A1 counter=21.5µM*
COc1cc2nc(N3CCN(C(=O)c4ccco4)C4CCCCC43)nc(N)c2cc1OC (configuration not stated),-6.8%,/,?,/,/,NNMT counter=23.6%
COc1ccc(-n2cnc3cc(C(=O)N4CCCCC4)ccc32)cc1,/,/,?,/,/,HSD17B4 inh=-20.7%;ALDH1A1 counter=1.36µM*
COCCN(C)Cc1ccc2nc3sc(C(=O)N(C)C4CCCCC4)cn3c2c1,?,/,-2.0%[57.5 µM],/,/,
Cc1[nH]c(/C=C2\C(=O)Nc3cc(-c4ccccc4)ccc32)c(C)c1CCC(=O)O,-17.5%,/,?,/,/,NNMT counter=27.6%
CC(C)c1cc2c(c(O)c1O)[C@@]13CCCC(C)(C)[C@@H]1[C@H](OC3=O)C2=O,?,/,-10.0%[29.8 µM],/,/,NNMT counter=?
Cc1ccsc1CN(C)c1ncnc2ccc(-c3ccc([C@@H](C)O)o3)cc12,/,/,8.91µM*!,/,/,CLK4 inh=0.164µM*
Nc1ccc(C(=O)Nc2cccc(-c3nc(N4CCOCC4)c4oc5ncccc5c4n3)c2)cn1,-10.1%,/,10.7%,/,/,NNMT counter=-17.8%
